The record followed here is PubChem BioAssay.

SMILES strings stand for the structures. Records with an inconclusive call do not appear. The source made the active and inactive calls.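 The calls were made as follows, unless noted: active = normalized viability below 100% at a tested concentration; inactive = the rest.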

Experiment [1] is described as follows: viability loss in pontine glioma line – cell-based, SU-DIPG-XVII, MIPE5.0, CellTiter-Glo, qHTS, dose response (AID 1347060; cut-off not given, nearly all actives have AC50 up to about 26 µM;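 as to AC50: cells exposed to compound for 48 hours before viability readout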). Particulars: CellTiter-Glo ATP luminescence. (In ATP-based viability assays light output follows the ATP content of the culture.)
A short description of experiment [2]: viability loss in pontine glioma line – cell-based, SU-DIPG-XXV, MIPE5.0, CellTiter-Glo, qHTS, dose response (AID 1347065; cut-off not given, nearly all actives have AC50 up to about 26 µM;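 also: cells exposed to compound for 48 hours before ATP readout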). The note with it: CellTiter-Glo ATP luminescence.
Experiment [3] in a line: JHH-DIPG-1 glioma cell viability, MIPE5.0 library, CellTiter-Glo luminescence, qHTS (AID 1347067; cut-off not given, nearly all actives have AC50 up to about 26 µM;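 also: cells exposed to compound for 48 hours before readout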). The note with it: JHH-DIPG-1 glioma viability, CellTiter-Glo ATP luminescence.
Experiment [4] in a line: growth inhibition of DIPG cells – cell-based, MIPE5.0 library, qHTS (AID 1347068; cut-off not given, nearly all actives have IC50 up to about 30 µM;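 as to IC50: cells exposed to compound for 48 hours before viability readout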). The note with it: SU-DIPG-XXV viability.
Experiment [5] is described as follows: viability loss with induced miR-34 in A549 – imaging, A549 dox-inducible miR-34, nuclei and caspase counts, primary screen (AID 1347080;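 active = compounds whose cell count with miR-34 switched on is under 0.7 times the count with it off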). The note with it: A549 miR-34 inducible, Hoechst nuclei count, 48 h.
Experiment [6] in a line: MELAS cybrid and Rieske KO viability enhancers – cell-based, MELAS cybrids, Rieske KO mouse fibroblasts, CellTiter-Glo, primary screen (AID 1508586;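 active = mean z-score across replicates of 1.96 or higher in either the MELAS or the Rieske mutant cell line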;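 also: z relative to plate mean and SD of compound and empty wells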). The note with it: low glucose.
Experiment [7] in a line: drug combination growth inhibition, ovarian cancer – cell-based, oncology-focused library, rucaparib conditional, profiling panel (AID 1508598). Particulars: patient-derived ovarian cancer cells, CellTiter-Glo viability, 144 h, stronger effect = lower value.
Experiment [8] in a line: growth inhibition of DIPG cells – cell-based, MIPE4.0 library, CellTiter-Glo luminescence, qHTS (AID 1347066; cut-off not given, nearly all actives have AC50 up to about 30 µM;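 also: cells exposed to compound for 48 hours before readout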). The note with it: SU-DIPG-VI viability, CellTiter-Glo ATP luminescence.
Setting [9] is: stronger effect = lower value, cell number ratio, induced over uninduced.
The mark [10] stands for this setting: measured here: relative caspase fold change +Dox/-Dox.
Where [11] appears, read: measured here: total cells with miR-34 induction, stronger effect = lower value.
Where [12] appears, read: measured here: total cells without miR-34 induction.
Setting [13] is: MELAS cybrid survival, CellTiter-Glo 48 h, stronger effect = higher value.
Setting [14] is: Rieske KO mouse fibroblast survival, CellTiter-Glo 72 h.
Setting [15] is: at 0.000305 µM, OCI-C5x cells, with rucaparib 10 µM, 100% = cells with rucaparib alone.
Setting [16] is: at 0.000305 µM, OCI-C5x cells, without rucaparib.
Where [17] appears, read: at 0.000305 µM, OCI-P5x cells, with rucaparib 20 µM, 100% = cells with rucaparib alone.
The mark [18] stands for this setting: at 0.000305 µM, OCI-P5x cells, without rucaparib.
The mark [19] stands for this setting: at 0.00122 µM, OCI-C5x cells, with rucaparib 10 µM, 100% = cells with rucaparib alone.
Where [20] appears, read: at 0.00122 µM, OCI-C5x cells, without rucaparib.
The mark [21] stands for this setting: at 0.00122 µM, OCI-P5x cells, with rucaparib 20 µM, 100% = cells with rucaparib alone.
Where [22] appears, read: at 0.00122 µM, OCI-P5x cells, without rucaparib.
Setting [23] is: at 0.00488 µM, OCI-C5x cells, with rucaparib 10 µM, 100% = cells with rucaparib alone.
[24] abbreviates: at 0.00488 µM, OCI-C5x cells, without rucaparib.
Setting [25] is: at 0.00488 µM, OCI-P5x cells, with rucaparib 20 µM, 100% = cells with rucaparib alone.
The mark [26] stands for this setting: at 0.00488 µM, OCI-P5x cells, without rucaparib.
Setting [27] is: at 0.0195 µM, OCI-C5x cells, with rucaparib 10 µM, 100% = cells with rucaparib alone.
[28] abbreviates: at 0.0195 µM, OCI-C5x cells, without rucaparib.
Where [29] appears, read: at 0.0195 µM, OCI-P5x cells, with rucaparib 20 µM, 100% = cells with rucaparib alone.
The mark [30] stands for this setting: at 0.0195 µM, OCI-P5x cells, without rucaparib.
[31] abbreviates: at 0.0781 µM, OCI-C5x cells, with rucaparib 10 µM, 100% = cells with rucaparib alone.
The mark [32] stands for this setting: at 0.0781 µM, OCI-C5x cells, without rucaparib.
The mark [33] stands for this setting: at 0.0781 µM, OCI-P5x cells, with rucaparib 20 µM, 100% = cells with rucaparib alone.
Where [34] appears, read: at 0.0781 µM, OCI-P5x cells, without rucaparib.
Setting [35] is: at 0.313 µM, OCI-C5x cells, with rucaparib 10 µM, 100% = cells with rucaparib alone.
Setting [36] is: at 0.313 µM, OCI-C5x cells, without rucaparib.
Setting [37] is: at 0.313 µM, OCI-P5x cells, with rucaparib 20 µM, 100% = cells with rucaparib alone.
[38] abbreviates: at 0.313 µM, OCI-P5x cells, without rucaparib.
Where [39] appears, read: at 1.25 µM, OCI-C5x cells, with rucaparib 10 µM, 100% = cells with rucaparib alone.
The mark [40] stands for this setting: at 1.25 µM, OCI-C5x cells, without rucaparib.
[41] abbreviates: at 1.25 µM, OCI-P5x cells, with rucaparib 20 µM, 100% = cells with rucaparib alone.
Where [42] appears, read: at 1.25 µM, OCI-P5x cells, without rucaparib.
Where [43] appears, read: at 5 µM, OCI-C5x cells, with rucaparib 10 µM, 100% = cells with rucaparib alone.
Where [44] appears, read: at 5 µM, OCI-C5x cells, without rucaparib.
Setting [45] is: at 5 µM, OCI-P5x cells, with rucaparib 20 µM, 100% = cells with rucaparib alone.
Setting [46] is: at 5 µM, OCI-P5x cells, without rucaparib.

For orientation: viability means a read-out of living cells in per cent, often relative to untreated cells. One may read the AC50 as the midpoint of the concentration-response curve, whichever way the signal moves. One may read the IC50 as the concentration needed to halve the response being measured.

For `Cc1cnc(-c2ccccc2C(C)C)nc1NCc1ccc(-n2ccnn2)cc1`, the outcome in experiment [1], in experiment [2], in experiment [3] and in experiment [4] was inactive. In addition, the fold change in experiment [5] (setting [9]) is 0.905 (inactive); in experiment [5] (setting [10]) it was 0.465. Also, the values for the cell count in experiment [5] (setting [11]) and in experiment [5] (setting [12]) were 7550 and 8340, respectively. In addition, the z-score in experiment [6] (setting [13]) was -0.372 (inactive); in experiment [6] (setting [14]), 0.422. The viability in experiment [7] (setting [15]) was 118% (inactive); in experiment [7] (setting [16]), 116% (inactive); in experiment [7] (setting [17]) it was 101% (inactive); in experiment [7] (setting [18]), 100% (inactive); in experiment [7] (setting [19]), 132% (inactive); in experiment [7] (setting [20]) it was 118% (inactive). Further, the viability was 95.9% (active) in experiment [7] (setting [21]); 102% (inactive) in experiment [7] (setting [22]); 132% (inactive) in experiment [7] (setting [23]); 120% (inactive) in experiment [7] (setting [24]); 98.5% (active) in experiment [7] (setting [25]); 102% (inactive) in experiment [7] (setting [26]). Also, the viability in experiment [7] (setting [27]) was 123% (inactive); in experiment [7] (setting [28]) it was 110% (inactive); in experiment [7] (setting [29]), 103% (inactive); in experiment [7] (setting [30]), 97.4% (active); in experiment [7] (setting [31]) it was 123% (inactive); in experiment [7] (setting [32]) it was 118% (inactive). The viability was 100% (inactive) in experiment [7] (setting [33]); 97.6% (active) in experiment [7] (setting [34]); 126% (inactive) in experiment [7] (setting [35]); 126% (inactive) in experiment [7] (setting [36]); 96.4% (active) in experiment [7] (setting [37]); 101% (inactive) in experiment [7] (setting [38]). For the same compound, the viability in experiment [7] (setting [39]) was 127% (inactive); in experiment [7] (setting [40]), 119% (inactive); in experiment [7] (setting [41]), 104% (inactive); in experiment [7] (setting [42]) it was 96.9% (active); in experiment [7] (setting [43]), 129% (inactive); in experiment [7] (setting [44]) it was 130% (inactive). Further, the values for the viability in experiment [7] (setting [45]) and in experiment [7] (setting [46]) were 94.5% (active) and 97.8% (active), respectively.

For `CN[C@H]1CN(c2ccc3c(=O)c(C(=O)O)cn(-c4nccs4)c3n2)C[C@@H]1OC`, the AC50 in experiment [1] is 0.762 µM (active); in experiment [2] it was 4.28 µM (active). Besides, the viability in experiment [7] (setting [15]) was 118% (inactive); in experiment [7] (setting [16]), 108% (inactive); in experiment [7] (setting [17]), 98.3% (active); in experiment [7] (setting [18]) it was 105% (inactive); in experiment [7] (setting [19]) it was 121% (inactive); in experiment [7] (setting [20]), 111% (inactive). The viability was 92.3% (active) in experiment [7] (setting [21]); 97.9% (active) in experiment [7] (setting [22]); 107% (inactive) in experiment [7] (setting [23]); 103% (inactive) in experiment [7] (setting [24]); 100% (inactive) in experiment [7] (setting [25]); 98.6% (active) in experiment [7] (setting [26]). Moreover, the viability in experiment [7] (setting [27]) was 110% (inactive); in experiment [7] (setting [28]), 110% (inactive); in experiment [7] (setting [29]), 93.2% (active); in experiment [7] (setting [30]), 95.3% (active); in experiment [7] (setting [31]), 110% (inactive); in experiment [7] (setting [32]) it was 92.5% (active). The viability in experiment [7] (setting [33]) was 91.4% (active); in experiment [7] (setting [34]), 91.4% (active); in experiment [7] (setting [35]), 143% (inactive); in experiment [7] (setting [36]) it was 119% (inactive); in experiment [7] (setting [37]) it was 79.7% (active); in experiment [7] (setting [38]) it was 62.5% (active). For the same compound, the viability in experiment [7] (setting [39]) is 154% (inactive); in experiment [7] (setting [40]), 118% (inactive); in experiment [7] (setting [41]) it was 63.6% (active); in experiment [7] (setting [42]) it was 41.5% (active); in experiment [7] (setting [43]), 9.22% (active); in experiment [7] (setting [44]), 12.6% (active). Moreover, the viability in experiment [7] (setting [45]) is 9.42% (active); in experiment [7] (setting [46]) it was 6.69% (active).

In the case of `CCCc1cc(C)[nH]c(=O)c1CNC(=O)c1cc(-c2ccc(N3CCN(C(C)C)CC3)nc2)cc2c1cnn2C(C)C`, the AC50 was 26.3 µM (active) in experiment [1], 20.9 µM (active) in experiment [2] and 14.8 µM (active) in experiment [3]. Besides, the fold change was 0.939 (inactive) in experiment [5] (setting [9]) and 0.565 in experiment [5] (setting [10]). For the same compound, the cell count in experiment [5] (setting [11]) worked out at 6600; in experiment [5] (setting [12]), 7030. Besides, the z-score is 0.696 (inactive) in experiment [6] (setting [13]) and -0.809 in experiment [6] (setting [14]).

Take `Nc1nccn2c(C3CCC(C(=O)O)CC3)nc(-c3cc4cccc(Cl)c4[nH]3)c12` (stereo not drawn): the AC50 in experiment [1] is 4.17 µM (active); in experiment [2], 2.63 µM (active). Further, the compound was classed as inactive in experiment [4].

As for `CN(C)c1ccc(Nc2nc(N)n(C(=O)c3c(F)cccc3F)n2)cc1`, the AC50 in experiment [1] is 8.33 µM (active); in experiment [2], 5.25 µM (active). In experiment [4], the IC50 is 14.8 µM (active).

Consider `Nc1ncnc2c1C(=O)N(c1ccc(C3CCC(CC(=O)O)CC3)cc1)CCO2` (stereo not drawn), for which the compound was called inactive in experiment [1], in experiment [2], in experiment [3] and in experiment [4]. Further, the fold change in experiment [5] (setting [9]) was 0.873 (inactive); in experiment [5] (setting [10]), 0.72. Further, the cell count in experiment [5] (setting [11]) worked out at 8200; in experiment [5] (setting [12]) it was 9390. The z-score in experiment [6] (setting [13]) is -0.311 (inactive); in experiment [6] (setting [14]) it was -0.473.

For the compound `CCCOc1ccn2c(C(C)=O)cc(-c3ccccc3S(C)(=O)=O)c2c1`, the compound was classed as inactive in experiment [1], in experiment [2] and in experiment [4].

In the case of `Cc1[nH]nc2ncc(C(=O)N3CCC[C@H]3c3ccc(Cl)cc3)cc12`, the result in experiment [1], in experiment [2] and in experiment [4] was inactive.

Take `N#Cc1cccc(-c2c[nH]c3ncnc(N4CCOCC4)c23)c1`: the call in experiment [1], in experiment [2] and in experiment [4] was inactive.

Turning to `CCCC1OC2C[C@H]3[C@@H]4CCC5=CC(=O)C=C[C@]5(C)[C@H]4C(O)C[C@]3(C)[C@]2(C(=O)CO)O1` (stereo partly drawn), the compound was classed as inactive in experiment [1], in experiment [8] and in experiment [4].
